Test [1] concerns Sodium/Iodide Symporter (NIS), SLC5A5 (gene 6528). Put plainly: CPHEA_Stoker_NIS_Inhibition_RAIU: CPHEA's Radioactive Iodide Uptake (RAIU) Assay for Sodium/Iodide Symporter (NIS) Inhibition, Stoker and Laws Labs (AID 2283841). The procedure, abridged:
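Iodide uptake through human NIS is measured in an engineered HEK293T line. Cells take up 125I (329pM final) for 2 hours at room temperature alongside chemicals at 0.001–100uM. Retained radioactivity is counted, and the signal is expressed against DMSO controls.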

Test [2] addresses chicken Estrogen Receptor (ERa), ESR1 (gene 396099) (UniProt P06212). Put plainly: ATG_chERa_XSP2: Attagene TRANS-FACTORIAL Multi-Species (XSP2) HepG2 Assay for chicken Estrogen Receptor (ERa) (AID 2283817).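 Also: actives raise reporter signal above DMSO so AC50 reflects ER activation.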 The method, boiled down:
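Transiently transfected HepG2 cells expressing chimeric chicken ERa-GAL4 reporter units, dosed 24 h with 3 nM 6-alpha-fluorotestosterone and 1.5 nM norgestrel present. Reporter mRNA measured by RT-PCR and capillary electrophoresis; gain-of-signal fitted relative to DMSO.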

For test [3], the system named is zebrafish Estrogen Receptor (ER2a), gene 317734. Briefly: ATG_zfER2a_XSP2: Attagene TRANS-FACTORIAL Multi-Species (XSP2) HepG2 Assay for zebrafish Estrogen Receptor (ER2a) (AID 2283818).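 Also: hits raise reporter mRNA so AC50 reflects activation of zebrafish ER2a.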 The procedure, abridged:
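HepG2 cells transiently transfected with GAL4-UAS reporter units and chimeric zebrafish ER2a-Gal4, exposed 24 h; medium contains 3 nM 6-alpha-fluorotestosterone and 1.5 nM norgestrel. Reporter mRNA quantified by RT-PCR, HpaI digestion, capillary electrophoresis; gain versus DMSO.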

In test [4] the test system is zebrafish Estrogen Receptor (ER2b), gene 317733. Put plainly: ATG_zfER2b_XSP2: Attagene TRANS-FACTORIAL Multi-Species (XSP2) HepG2 Assay for zebrafish Estrogen Receptor (ER2b) (AID 2283823).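 Also: fitted upward as reporter gain over DMSO so potency reflects activation.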 The procedure, abridged:
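Cells used were HepG2, transiently transfected with chimeric nuclear receptor-Gal4 reporter units. After 24 h of chemical treatment, reporter transcripts were amplified by RT-PCR, labelled and sized by capillary electrophoresis, with induction analysed relative to DMSO.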

The nature of test [5]: ATG_M_32_XSP2: Attagene TRANS-FACTORIAL Multi-Species (XSP2) HepG2 Assay for M19 Transcription Factor (Internal Marker) (AID 2283826). The method, boiled down: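 Transfected HepG2 (multiplexed GAL4-UAS reporters), 24 h chemical exposure, 3 nM 6-alpha-fluorotestosterone + 1.5 nM norgestrel added. RNA → oligo(dT) RT → PCR → 6-FAM primer extension → HpaI cut → CE. Fitted upward vs DMSO.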

In test [6] the test system is frog Estrogen Receptor (ER2), gene 100174814. Put plainly: ATG_frER2_XSP2: Attagene TRANS-FACTORIAL Multi-Species (XSP2) HepG2 Assay for frog Estrogen Receptor (ER2) (AID 2283828). The procedure, abridged: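 HepG2 cells transiently transfected with multiplexed GAL4-UAS reporter units expressing chimeric frog ER2–Gal4 protein; reporter mRNA measured 24 h after chemical dosing by RT-PCR, fluorescent labeling and capillary electrophoresis. Gain-of-signal fitted relative to DMSO baseline.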

Test [7] addresses Peroxisome proliferator-activated receptor gamma (Homo sapiens) (UniProt P37231). Briefly: ATG_hPPARg_XSP2: Attagene TRANS-FACTORIAL Multi-Species (XSP2) HepG2 Assay for human Peroxisome Proliferator-activated Receptor gamma (PPARg) (AID 2283829).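 Also: actives raise reporter mRNA above DMSO so AC50 reflects PPARg activation.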 The procedure, abridged: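 After transfecting HepG2 with GAL4-UAS reporter constructs, cells are dosed for 24 h; total RNA is reverse-transcribed, PCR-amplified, FAM-labeled, HpaI-digested and resolved by capillary electrophoresis. Activity is measured as mRNA induction relative to DMSO.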

Test [8] has as its target Nuclear receptor subfamily 1 group I member 2 (Mus musculus) (UniProt O54915). Briefly: ATG_mPXR_XSP2: Attagene TRANS-FACTORIAL Multi-Species (XSP1) HepG2 Assay for mouse Pregnane X Receptor (PXR) (AID 2283831). The procedure, abridged: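 Reporter transcripts were quantified by RT-PCR, FAM primer extension, HpaI digestion and capillary electrophoresis after 24 h of chemical exposure in transiently transfected HepG2 cells carrying chimeric receptor-GAL4 constructs; DMSO served as baseline.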

Test [9] deals with zebrafish Thyroid Hormone Receptor alpha (TRa), thraa (gene 30670) (UniProt Q98867). Briefly: ATG_zfTRa_XSP2: Attagene TRANS-FACTORIAL Multi-Species (XSP1) HepG2 Assay for zebrafish Thyroid Hormone Receptor alpha (TRa) (AID 2283832).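 Also: actives raise zebrafish TRa-Gal4 reporter transcript above DMSO baseline.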 The method, boiled down: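 HepG2 cells transiently transfected with multiplexed GAL4-UAS reporter units expressing chimeric NR-Gal4 proteins; 24 h after dosing, reporter mRNA measured by RT-PCR, FAM labelling, HpaI digestion and capillary electrophoresis; gain of signal versus DMSO baseline.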

For test [10], the system named is zebrafish Peroxisome Proliferator-activated Receptor gamma (PPARg), gene 557037. Put plainly: ATG_zfPPARg_XSP2: Attagene TRANS-FACTORIAL Multi-Species (XSP2) HepG2 Assay for zebrafish Peroxisome Proliferator-activated Receptor gamma (PPARg) (AID 2283833).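 Also: actives increase reporter signal over DMSO so AC50 reflects activation.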 The procedure, abridged:
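Multi-species TRANS format in HepG2, 24 h dosing; medium also contained 3 nM 6-alpha-fluorotestosterone and 1.5 nM norgestrel to stimulate androgen receptor. Zebrafish PPARg-GAL4 induced reporter mRNA was measured by RT-PCR/capillary electrophoresis.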

Test [11] can be described thus: ATG_M_61_XSP2: Attagene TRANS-FACTORIAL Multi-Species (XSP2) HepG2 Assay for M61 Transcription Factor (Internal Marker) (AID 2283835; active = hit-call score of the fitted dose curve at least 0.9, where 1 is the maximum; inactive = score below 0.9;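 also: active means a rise in signal above the DMSO baseline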). The method, boiled down:
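HepG2 cells transiently transfected with multiple GAL4-UAS reporter units; reporter mRNA measured 24 h after dosing by RT-PCR, fluorescent labelling and capillary electrophoresis. Medium contained 3 nM 6-alpha-fluorotestosterone and 1.5 nM norgestrel; internal marker, DMSO baseline.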

Test [12] deals with turtle Thyroid Hormone Receptor, alpha (TRa), gene 101949057. Briefly: ATG_trTRa_XSP2: Attagene TRANS-FACTORIAL Multi-Species (XSP1) HepG2 Assay for turtle Thyroid Hormone Receptor, alpha (TRa) (AID 2283834).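 Also: hits raise reporter mRNA over the DMSO baseline so AC50 marks activators.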 The procedure, abridged: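 Transfection of HepG2 with multiple reporter transcription units, then chemical dosing for 24 h. Total RNA was reverse-transcribed, reporter sequences PCR-amplified and FAM-labelled, then sized by capillary electrophoresis. DMSO served as baseline.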

The target in test [13] is human Thyroid hormone Receptor alpha (TRa), THRA (gene 7067) (UniProt P10827). Put plainly: ATG_hTRa_XSP2: Attagene TRANS-FACTORIAL Multi-Species (XSP2) HepG2 Assay for human Thyroid hormone Receptor alpha (TRa) (AID 2283838). The procedure, abridged:
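HepG2 cells transiently transfected with multiplexed GAL4-UAS reporter units and exogenous NR-GAL4 chimeras; 24 h chemical exposure with 3 nM 6-alpha-fluorotestosterone and 1.5 nM norgestrel present. Reporter mRNA measured by RT-PCR, FAM labelling, HpaI digestion, capillary electrophoresis; gain-of-signal versus DMSO.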

The target in test [14] is frog Thyroid hormone Receptor alpha (TRa), thra-a (gene 397942) (UniProt P15204). Briefly: ATG_frTRa_XSP2: Attagene TRANS-FACTORIAL Multi-Species (XSP2) HepG2 Assay for frog Thyroid hormone Receptor alpha (TRa) (AID 2283839). The procedure, abridged: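 Transfect HepG2 with multiple reporter units (GAL4-UAS), dose chemical, incubate 24 h. Isolate RNA, reverse-transcribe, PCR-amplify reporter, label with 6-FAM by primer extension, digest with HpaI, run capillary electrophoresis; induction scored against DMSO.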

Test [15] concerns the target human Thyroid hormone Receptor beta (TRb), THRB (gene 7068) (UniProt P10828). Briefly: ATG_hTRb_XSP2: Attagene TRANS-FACTORIAL Multi-Species (XSP2) HepG2 Assay for human Thyroid hormone Receptor beta (TRb) (AID 2283840).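 Also: actives raise reporter mRNA so potency reflects agonist-like gain of signal.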 The method, boiled down: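 Transient transfection of human HepG2 with multi-species NR-Gal4/GAL4-UAS reporter constructs; 24 h compound treatment; RNA isolation, reverse transcription, PCR and HpaI digest; capillary electrophoresis of labeled fragments; activity fitted upward versus DMSO.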

The nature of test [16]: ATG_XTT_Cytotoxicity_XSP2: Cytotoxicity Assessment in the Attagene TRANS-FACTORIAL Multi-Species (XSP2) HepG2 Assay (AID 2283837). The procedure, abridged:
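HepG2 cells, transiently transfected with multiple reporter constructs, exposed to chemical for 24 h. Cell number assessed with XTT fluorescence read-out; loss of signal fitted relative to DMSO.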

The values below come from PubChem BioAssay (EPA / NIEHS).

Values joined by “and” are separate entries in the source; they are usually repeats but may differ in a detail not shown here. Equal values may be shown once. Records with an inconclusive call do not appear. More than one record can exist for a structure, and the calls need not agree. Active and inactive are the calls of the source. The calls were made as follows, unless noted: active = hit-call score of the fitted dose curve at least 0.9, where 1 is the maximum; inconclusive = response in the unintended direction; inactive = score below 0.9.

Sequence of Peroxisome proliferator-activated receptor gamma (Homo sapiens) (P37231 whole entry, looked up, the tested form may be a part): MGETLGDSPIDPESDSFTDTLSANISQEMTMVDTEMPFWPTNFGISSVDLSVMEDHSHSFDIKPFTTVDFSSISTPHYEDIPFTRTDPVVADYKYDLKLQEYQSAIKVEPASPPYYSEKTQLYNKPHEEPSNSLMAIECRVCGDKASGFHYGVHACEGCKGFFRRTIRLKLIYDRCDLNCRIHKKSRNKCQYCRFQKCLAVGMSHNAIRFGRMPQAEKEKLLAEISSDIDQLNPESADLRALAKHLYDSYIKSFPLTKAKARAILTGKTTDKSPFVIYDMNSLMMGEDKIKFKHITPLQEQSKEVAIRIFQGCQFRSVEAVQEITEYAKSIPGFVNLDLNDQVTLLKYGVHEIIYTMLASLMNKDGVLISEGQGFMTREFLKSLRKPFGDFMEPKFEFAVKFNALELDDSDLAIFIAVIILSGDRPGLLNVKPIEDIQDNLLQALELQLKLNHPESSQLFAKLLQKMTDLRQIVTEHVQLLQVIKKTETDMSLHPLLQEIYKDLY
Sequence of frog Thyroid hormone Receptor alpha (TRa), thra-a (gene 397942) (P15204 whole entry, looked up, the tested form may be a part): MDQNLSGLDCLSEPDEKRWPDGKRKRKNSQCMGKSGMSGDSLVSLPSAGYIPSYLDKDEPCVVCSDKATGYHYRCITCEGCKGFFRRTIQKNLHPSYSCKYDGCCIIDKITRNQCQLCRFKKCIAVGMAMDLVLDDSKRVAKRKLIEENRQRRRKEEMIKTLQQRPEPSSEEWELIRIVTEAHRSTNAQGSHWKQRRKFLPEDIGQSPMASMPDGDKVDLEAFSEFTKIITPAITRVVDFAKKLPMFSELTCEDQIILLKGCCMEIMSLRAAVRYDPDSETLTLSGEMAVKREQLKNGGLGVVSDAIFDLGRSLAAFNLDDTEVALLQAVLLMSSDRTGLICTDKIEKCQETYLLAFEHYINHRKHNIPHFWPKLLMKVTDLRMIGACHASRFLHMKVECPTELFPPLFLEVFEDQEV
Sequence of human Thyroid hormone Receptor alpha (TRa), THRA (gene 7067) (P10827 whole entry, looked up, the tested form may be a part): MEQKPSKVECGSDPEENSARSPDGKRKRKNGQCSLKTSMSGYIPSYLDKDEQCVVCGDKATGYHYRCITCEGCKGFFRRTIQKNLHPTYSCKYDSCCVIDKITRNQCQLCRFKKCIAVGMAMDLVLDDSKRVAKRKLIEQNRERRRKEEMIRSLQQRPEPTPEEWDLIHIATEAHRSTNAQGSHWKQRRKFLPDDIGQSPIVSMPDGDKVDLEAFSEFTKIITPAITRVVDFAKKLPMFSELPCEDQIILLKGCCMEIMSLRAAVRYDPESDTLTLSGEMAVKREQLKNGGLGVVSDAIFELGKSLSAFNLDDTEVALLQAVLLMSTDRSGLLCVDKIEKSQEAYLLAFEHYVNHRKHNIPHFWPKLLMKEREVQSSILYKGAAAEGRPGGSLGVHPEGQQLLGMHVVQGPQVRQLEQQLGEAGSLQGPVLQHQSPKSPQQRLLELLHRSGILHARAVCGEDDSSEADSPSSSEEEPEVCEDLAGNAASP
Sequence of Nuclear receptor subfamily 1 group I member 2 (Mus musculus) (O54915 whole entry, looked up, the tested form may be a part): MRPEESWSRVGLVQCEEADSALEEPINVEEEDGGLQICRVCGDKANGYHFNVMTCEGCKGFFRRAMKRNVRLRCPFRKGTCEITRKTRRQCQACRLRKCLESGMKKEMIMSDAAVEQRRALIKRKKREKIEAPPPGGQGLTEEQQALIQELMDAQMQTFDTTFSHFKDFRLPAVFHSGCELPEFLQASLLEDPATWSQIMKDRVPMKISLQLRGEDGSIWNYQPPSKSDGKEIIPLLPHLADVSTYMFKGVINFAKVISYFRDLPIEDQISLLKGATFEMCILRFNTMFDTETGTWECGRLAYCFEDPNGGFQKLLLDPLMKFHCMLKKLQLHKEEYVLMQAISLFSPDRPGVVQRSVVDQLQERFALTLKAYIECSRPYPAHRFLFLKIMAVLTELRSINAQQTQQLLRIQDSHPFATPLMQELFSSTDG
Sequence of human Thyroid hormone Receptor beta (TRb), THRB (gene 7068) (P10828 whole entry, looked up, the tested form may be a part): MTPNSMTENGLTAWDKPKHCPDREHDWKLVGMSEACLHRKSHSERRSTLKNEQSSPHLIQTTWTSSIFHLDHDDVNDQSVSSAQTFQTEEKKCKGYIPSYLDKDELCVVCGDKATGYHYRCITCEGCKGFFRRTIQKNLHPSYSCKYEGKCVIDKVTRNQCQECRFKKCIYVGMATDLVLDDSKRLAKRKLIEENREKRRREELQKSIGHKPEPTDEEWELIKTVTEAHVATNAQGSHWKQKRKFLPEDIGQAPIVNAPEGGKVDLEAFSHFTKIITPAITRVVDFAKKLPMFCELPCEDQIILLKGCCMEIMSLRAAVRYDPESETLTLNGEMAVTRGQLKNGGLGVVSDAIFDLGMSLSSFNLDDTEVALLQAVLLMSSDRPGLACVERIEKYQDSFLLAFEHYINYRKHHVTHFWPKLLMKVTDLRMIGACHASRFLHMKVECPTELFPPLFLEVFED
Sequence of zebrafish Thyroid Hormone Receptor alpha (TRa), thraa (gene 30670) (Q98867 whole entry, looked up, the tested form may be a part): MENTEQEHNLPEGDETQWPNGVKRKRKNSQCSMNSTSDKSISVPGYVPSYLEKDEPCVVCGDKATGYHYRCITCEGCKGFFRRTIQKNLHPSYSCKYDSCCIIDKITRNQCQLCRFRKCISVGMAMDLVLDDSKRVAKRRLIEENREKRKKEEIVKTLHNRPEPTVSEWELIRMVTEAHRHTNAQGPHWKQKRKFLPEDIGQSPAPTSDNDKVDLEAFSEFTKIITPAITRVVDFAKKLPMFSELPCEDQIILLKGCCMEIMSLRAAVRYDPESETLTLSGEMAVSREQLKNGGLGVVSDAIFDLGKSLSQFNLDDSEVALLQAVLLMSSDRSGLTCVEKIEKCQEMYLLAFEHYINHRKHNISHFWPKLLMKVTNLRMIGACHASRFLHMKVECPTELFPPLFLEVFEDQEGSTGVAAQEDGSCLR
Sequence of chicken Estrogen Receptor (ERa), ESR1 (gene 396099) (P06212 whole entry, looked up, the tested form may be a part): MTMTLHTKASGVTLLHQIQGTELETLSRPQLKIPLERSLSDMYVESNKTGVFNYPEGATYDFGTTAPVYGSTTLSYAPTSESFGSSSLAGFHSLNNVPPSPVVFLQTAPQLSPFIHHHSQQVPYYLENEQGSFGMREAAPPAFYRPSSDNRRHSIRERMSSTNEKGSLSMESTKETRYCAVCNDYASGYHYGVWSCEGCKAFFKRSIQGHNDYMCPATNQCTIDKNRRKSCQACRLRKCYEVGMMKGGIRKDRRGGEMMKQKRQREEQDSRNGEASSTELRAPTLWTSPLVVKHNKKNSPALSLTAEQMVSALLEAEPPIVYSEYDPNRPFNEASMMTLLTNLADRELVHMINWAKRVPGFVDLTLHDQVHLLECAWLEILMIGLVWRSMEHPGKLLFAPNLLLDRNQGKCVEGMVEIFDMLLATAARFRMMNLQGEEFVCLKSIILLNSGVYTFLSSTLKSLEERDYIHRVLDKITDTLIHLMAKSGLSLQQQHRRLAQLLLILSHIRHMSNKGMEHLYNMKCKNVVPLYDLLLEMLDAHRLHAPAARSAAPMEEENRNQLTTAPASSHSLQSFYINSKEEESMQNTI

With `CCOP(=S)(Oc1cnc(C(C)(C)C)nc1)OC(C)C` (configuration not stated), the outcome in test [1] was inactive.

`Cc1cc(C2CC2)nc(Nc2ccccc2)n1`: the AC50 in test [1] is 44 µM (active).

Consider `CON=C(C(=O)OC)c1ccccc1CON=C(C)c1cccc(C(F)(F)F)c1`, for which the concentration at half-maximal activity (AC50) in test [1] is 2.05 µM (active).

Regarding `CCCCOC(=O)[C@@H](C)Oc1ccc(Oc2ccc(C#N)cc2F)cc1`, the outcome in test [1] was inactive.

As to `CCCOCC(=Nc1ccc(Cl)cc1C(F)(F)F)n1ccnc1`, the result in [2], in test [3], in test [5], in test [6], in [9] and in test [10] was inactive. Moreover, the molecule was called inactive in test [11]. Moreover, the concentration at half-maximal activity (AC50) in [4] is 39.8 µM (active); in [7], 0.909 µM (active); in test [8], 9.9 µM (active); in [1], 29 µM (active).

With `CCCSP(=O)(OCC)Oc1ccc(Br)cc1Cl` (configuration not stated), the result in test [1] was inactive.

With `CC(C)N(C(=O)SCC(Cl)=C(Cl)Cl)C(C)C`, the AC50 in test [1] is 21.1 µM (active).

Consider `CSc1nc(NC(C)C)nc(NC(C)C)n1`, for which the outcome in [1] was inactive.

Take `C#CCC1=C(C)C(OC(=O)C2C(C=C(C)C)C2(C)C)CC1=O` (configuration not stated): the molecule was called inactive in [3], in test [4], in [6], in test [9], in test [10] and in test [12]. In addition, the outcome in test [11], in test [13], in [14] and in test [15] was inactive. Besides, the results for the AC50 in test [7], in test [8] and in test [1] were 22.6 µM (active), 0.712 µM (active) and 47.5 µM (active), respectively.

On to `CCOC(=O)COc1cc(-c2nn(C)c(OC(F)F)c2Cl)c(F)cc1Cl`, for which the result in test [1] was inactive.

`N#CSCSC#N`: in [1], the concentration at half-maximal activity (AC50) was 18.3 µM (active).

`CC(C)=CC1C(C(=O)OCN2C(=O)C3=C(CCCC3)C2=O)C1(C)C` (configuration not stated): the AC50 in test [1] is 32.9 µM (active).

Consider `C[Si](Cn1cncn1)(c1ccc(F)cc1)c1ccc(F)cc1`, for which the result in test [1] was inactive.

As for `CCC(=O)Nc1ccc(Cl)c(Cl)c1`, the outcome in test [2], in test [3], in test [4], in test [6], in test [9] and in test [10] was inactive. Further, the molecule was classed as inactive in [12], in test [11], in test [16], in [13], in test [14] and in [15]. Further, the outcome in test [1] was inactive. The AC50 in test [4] was 170 µM (active); in test [7] it was 27.2 µM (active); in test [8], 27.6 µM (active) and 24.3 µM (active); in [13], 165 µM (active).

The AC50 is the concentration giving half of the maximal activity seen.
